A selection: hits, their analogues and other compounds. The true share with any hit is near 3.4%.
TWEAK Fn14 block = inhibitors of TWEAK-Fn14 signaling, primary screen, luciferase reporter cells, uHTS; TWEAK-stimulated Fn14 reporter cells, luciferase luminescence, 8 h; inhibition, % at 10 µM; 2% of 360,000 active; AID 1159606, 2016; in the data active = inhibition above about 50%
MITF TRPM1 inh = inhibitors of MITF-dependent TRPM1 promoter reporter, primary screen, cell-based, SK-MEL-5, single point, luciferase | AID 488899, 2010 | inhibition, % at 12.5 µM | 0.83% of 330,000 active | SK-MEL-5 TRPM1 promoter luciferase, 24 h;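 active = mean inhibition across replicates of 60% or more, whatever share of single replicates reaches that level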
Shn3 3UTR inh = reduction of Shn3 3'UTR firefly luciferase signal, primary screen, Schnurri-3 inhibitor project, cell-based, Clone20 osteoblasts, set 2; Clone20 osteoblast Shn3 3'UTR firefly luciferase, 24 h; inhibition, % at 12.5 µM; 0.52% of 360,000 active; AID 588674, 2011;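 active = mean inhibition of at least 75% with every replicate also reaching 75%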
TROY NFkB inh = inhibitors of TROY-driven NF-kB signaling, primary screen, Q293 LMP1-TROYcd cells, NF-kB luciferase, uHTS. Q293 LMP1-TROYcd NF-kB luciferase reporter, 4 h. inhibition, % at 10 µM. 0.98% of 360,000 active. AID 1347056, 2019;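 active = compounds whose plate-normalised and pattern-corrected inhibition of the luciferase reporter signal at the single screening dose is 50% or more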
HIF-2a inh = HIF-2a reporter inhibitors, primary screen, luminescence, 786-0 RCC cells; 786-0 RCC cells HIF-2a reporter, luciferase luminescence, overnight; inhibition, % at 18.8 µM; 0.72% of 360,000 active;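 active = inhibition of the luminescence signal of 40% or more relative to plate controls, in a single-dose primary screen at 18.75 µM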
LMP1 NFkB inh = EBV LMP1-driven NF-kappaB luciferase reporter inhibitors, primary screen, cell-based, luminescence, single point; LMP1-induced NF-kappaB luciferase reporter cells; inhibition, % at 12.5 µM; 0.69% of 350,000 active; in the data active = inhibition above about 41%
Mdm2-MdmX confirm = retested Mdm2-MdmX interaction blockers, confirmation, cell-based, luminescence, single concentration, set 2; shares compounds with HIF-2a inh; SaOS-2 split-luciferase Mdm2/MdmX complementation; inhibition, % at 8 µM; 99% of 740 active;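 active = mean inhibition of the luminescence signal across two replicates at or above 26 percent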
Target sequence (O15151 whole entry, looked up): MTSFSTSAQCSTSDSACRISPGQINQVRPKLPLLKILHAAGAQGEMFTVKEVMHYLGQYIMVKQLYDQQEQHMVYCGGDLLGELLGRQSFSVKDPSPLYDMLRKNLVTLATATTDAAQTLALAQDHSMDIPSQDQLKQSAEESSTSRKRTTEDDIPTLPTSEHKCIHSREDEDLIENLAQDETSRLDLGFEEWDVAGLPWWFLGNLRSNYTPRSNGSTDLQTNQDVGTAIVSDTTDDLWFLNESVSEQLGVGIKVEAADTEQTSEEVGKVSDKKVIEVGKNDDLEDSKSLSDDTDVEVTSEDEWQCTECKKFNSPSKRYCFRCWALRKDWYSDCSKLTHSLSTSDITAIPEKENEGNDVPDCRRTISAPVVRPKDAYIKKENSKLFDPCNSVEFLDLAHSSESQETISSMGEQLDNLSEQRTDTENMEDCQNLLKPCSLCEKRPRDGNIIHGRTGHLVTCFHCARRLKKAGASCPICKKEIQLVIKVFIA
Target sequence (Q00987 whole entry, looked up): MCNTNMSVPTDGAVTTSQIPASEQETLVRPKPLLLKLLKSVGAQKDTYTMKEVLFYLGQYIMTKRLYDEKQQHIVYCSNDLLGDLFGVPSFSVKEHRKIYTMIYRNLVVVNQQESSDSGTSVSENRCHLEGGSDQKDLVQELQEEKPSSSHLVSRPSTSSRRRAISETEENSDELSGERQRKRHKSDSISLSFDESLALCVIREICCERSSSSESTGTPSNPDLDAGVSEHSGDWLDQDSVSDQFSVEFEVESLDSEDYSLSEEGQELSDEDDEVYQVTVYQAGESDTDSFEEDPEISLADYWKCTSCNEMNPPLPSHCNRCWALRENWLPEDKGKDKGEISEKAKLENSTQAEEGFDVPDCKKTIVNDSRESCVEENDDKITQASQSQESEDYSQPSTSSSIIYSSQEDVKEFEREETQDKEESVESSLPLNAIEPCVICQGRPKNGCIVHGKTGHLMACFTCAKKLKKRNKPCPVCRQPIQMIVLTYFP
HIF-2a inh conf = HIF-2a reporter inhibitor retest, confirmation, luminescence, 786-0 RCC cells | inhibition, % at 18.8 µM | 56% of 1,800 active | AID 651580, 2012 | HIF-2a luciferase reporter luminescence, overnight | shares compounds with HIF-2a inh;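 active = mean inhibition across four replicates of at least 40 percent at the single tested concentration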
HIF-1a cs = HIF-1a luciferase reporter signal reduction – MiaPaCa-2 cells, single concentration, counter-screen for HIF-2a inhibitor project, confirmation. 72% of 1,800 active. MiaPaCa-2 HIF-1a luciferase reporter, desferoxamine, overnight. inhibition, % at 18.8 µM. shares compounds with HIF-2a inh;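 active = mean inhibition of the reporter signal across four replicates at the single tested dose of 50% or more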
Each line names hits and unclear results; the compound was inactive in the other large screens (follow-up assays come after a bar, where shown).

COC(=O)CCCNC(=O)CCc1nnc(-c2ccc(-c3ccccc3)cc2)o1	HIF-2a inh 48 | HIF-2a inh conf 52 | HIF-1a cs inactive
CN(C)/C=C1/Sc2ccccc2C1=O	none
COc1ccc(/C=N/Nc2ccccn2)cc1OC	none (no result: Shn3 3UTR inh)
COCCN1CCn2c(nc3cc([N+](=O)[O-])ccc32)C1	TWEAK Fn14 block 94, TROY NFkB inh 89, HIF-2a inh 69 | HIF-2a inh conf inactive | HIF-1a cs inactive
COC(=O)c1ccc(COc2ccc(/C=N/Nc3cccc(C(=O)O)c3)cc2)cc1	none
COC(=O)c1ccccc1-n1c(C)nc(=O)c(-c2ccccc2)c1C	none
CCOC(=O)c1cccc(NC(=O)Nc2ccc(OCC)cc2)c1	HIF-2a inh 62 | HIF-2a inh conf 61 | HIF-1a cs inactive
COc1ccc(CCN(C(=S)Nc2ccccc2)C2CC(=O)N(c3ccccc3)C2=O)cc1 (stereo not drawn)	none
C=CC(C)(C)c1c(O)c(CC=C(C)C)c(O)c2c(=O)c3ccc(O)c(O)c3oc12	TWEAK Fn14 block 76, Shn3 3UTR inh 89 (no result: MITF TRPM1 inh) | Mdm2-MdmX confirm 97
CC1=C(C(=O)OCc2ccc3c(c2)OCO3)C(c2ccccc2)NC(=O)N1 (stereo not drawn)	TWEAK Fn14 block 87, TROY NFkB inh 59, LMP1 NFkB inh 69 | Mdm2-MdmX confirm 96
Cc1c(C(=O)Nc2ccc(F)cc2)c2ccccn2c1CCc1ccncc1	none
CN(CC(=O)Nc1ccccc1Cl)C(=O)C1CSC2(C)CCC(=O)N12 (stereo not drawn)	none
O=C(CSc1nnc(NC2CCCCC2)s1)Nc1ccc2c(c1)C(=O)c1ccccc1C2=O	none
CCN(CC)c1ccc(NC(=O)CCCCC(=O)Nc2ccc(N(CC)CC)cc2)cc1	HIF-2a inh 65 | HIF-2a inh conf 66 | HIF-1a cs inactive
Nc1ccc(-c2nc3c(Cl)cc(N)cc3[nH]2)cc1	TWEAK Fn14 block 67, MITF TRPM1 inh 76, TROY NFkB inh 62, HIF-2a inh 88 | HIF-2a inh conf 96 | HIF-1a cs 85
N#Cc1ccccc1NC(=O)COC(=O)c1c[nH]c2ccccc12	none
CC(=O)C1=C(C)N(Cc2ccccc2)C(=O)N[C@H]1c1ccco1	none
O=[N+]([O-])c1nccn1CCCCCCN1CCOCC1	none (no result: MITF TRPM1 inh, LMP1 NFkB inh)
Cc1c(C(=O)NCC2CCCO2)oc2ccc(S(=O)(=O)N3CC(C)CC(C)C3)cc12 (stereo not drawn)	HIF-2a inh 39 (no result: MITF TRPM1 inh) | HIF-2a inh conf inactive | HIF-1a cs 57
COCCn1c(C)cc(C2=NNC(=NC3CC3)SC2)c1C	TWEAK Fn14 block 102, MITF TRPM1 inh 102, Shn3 3UTR inh 91, TROY NFkB inh 86, HIF-2a inh 93, LMP1 NFkB inh 84 | Mdm2-MdmX confirm 101 | HIF-2a inh conf 99 | HIF-1a cs 105
COc1ccc(NC(=O)c2cccc(S(=O)(=O)N3CCOCC3)c2)cc1	none
CN(C)c1ncnc2c1ncn2C1OC(CO)C(O)C1O (stereo not drawn)	Shn3 3UTR inh 96, HIF-2a inh 52 | HIF-2a inh conf inactive | HIF-1a cs inactive
O=C(CN1C(=O)c2ccccc2S1(=O)=O)c1ccc2c(c1)OCCCO2	TWEAK Fn14 block 102, MITF TRPM1 inh 82, Shn3 3UTR inh 94, TROY NFkB inh 81, HIF-2a inh 93, LMP1 NFkB inh 86 | Mdm2-MdmX confirm 96 | HIF-2a inh conf 99 | HIF-1a cs 104
CCOc1cc(C(=O)Nc2cc(C)ccn2)cc(OCC)c1OCC	none
